Out of some 420,000 compounds screened, about 64,000 (15%) were called active. About 27% were inconclusive and are not listed. Only a sample is shown. Values without a mark were called inactive. Calls follow the shape of the dose curve; as a rule, active = well fitted inhibition curve with a large enough effect; inconclusive = small, poorly fitted or top-dose-only effect; inactive = flat fitted curve, though single readings scatter.
Experiment: qHTS for Inhibitors of human tyrosyl-DNA phosphodiesterase 1 (TDP1): qHTS in cells in absence of CPT; also: nearly all actives have a fitted effect of over 55% in size
Settings: DT40 Tdp1-/- hTDP1 cells, no CPT, ATP luminescence, 48 h; activity change, negative = growth inhibition: at 46.2 µM (top of the series)
How it was run: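 Chicken DT40 Tdp1-/- cells complemented with human TDP1, screened without camptothecin (DMSO vehicle only), 400 cells/well. Compounds pin-transferred, cells incubated at 37 °C for at least 48 hr. Growth read as ATP-dependent luminescence (CellTiter-Glo, 30 min at RT).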
% is scaled to controls: 0 for no effect and ±100 for the full control effect; potency is read from the fitted curve at half-maximal effect.

| Compound | activity change, negative = growth inhibition [%] | Potency |
| --- | --- | --- |
| O=C(COC(=O)CSc1nnc(-c2ccc(Cl)cc2)o1)Nc1cc(Cl)cc(Cl)c1 | -9.27 |  |
| COC(CNC(=O)c1ccc2c(c1)ncn2-c1cc(C)cc(C)c1)OC | -14.3 |  |
| COc1ccc(Cl)cc1NC(=O)CSc1nc(-c2cccs2)cc(C(F)(F)F)n1 |  | 20.6 µM (active) |
| COc1cc(CN2CCCN(C)CC2)c([N+](=O)[O-])cc1OC | -12.1 |  |
| CCC(C(=O)Nc1ncccn1)(C(F)(F)F)C(F)(F)F | -8.1 |  |
| O=C(O)c1cccc(N=NN2CCCCCC2)c1 | -0.0872 |  |
| O=C(NCC1(N2CCCCC2)CCCCC1)c1ccc(NS(=O)(=O)c2ccc(F)cc2)cc1 | -12.2 |  |
| O=C(NC1CCCC1)C(=O)c1c[nH]c2ccccc12 | 2.79 |  |
| NC(=O)c1ccc(NC(=O)COC(=O)c2c3c(nc4ccccc24)/C(=C\c2ccc4c(c2)OCO4)CCC3)cc1 |  | 8.2 µM (active) |
| Cc1ccccc1N1CCN(C(=O)c2cccnc2)CC1 | -19.2 |  |
| CCc1cnc2c(c1SCC(=O)N1CCC(C)CC1)c(=O)n(C)c(=O)n2C |  | 20.6 µM (active) |
| Cc1c(C(=O)NCC2CCCN(C)C2)cnn1-c1nccc(-c2ccco2)n1 (stereo unspecified) | -0.77 |  |
| O=C(Nc1ccc(OC(F)(F)F)cc1)c1cc2c(=O)n3ccccc3nc2s1 | -10.7 |  |
| Cc1nc2ccccc2c(=O)n1CCCn1ccnc1 | -13.6 |  |
| COc1ccc(-c2nnc3n2CCCCC3)cc1 | -10.5 |  |
| Cc1ccc(NC(=O)COc2ccc(/C=N\NC(=O)c3cccnc3)cc2)cc1C | -4.49 |  |
| O=S(=O)(O)c1nc2ccccc2n1Cc1ccc(Cl)cc1Cl | -26.9 |  |
| Cc1cc(OC(=O)c2ccccc2)c([N+](=O)[O-])c(=O)[nH]1 | 17.1 |  |
| COCCNC(=O)c1ccc2c(c1)N=C(C)c1cc(C)ccc1S2 |  | 0.461 µM (active) |
| O=C(Cc1ccc(S(=O)(=O)N2CCOCC2)s1)Nc1ccc(Br)c(C(F)(F)F)c1 |  | 25.9 µM (active) |
| CCN(CC(=O)Nc1ccccc1C(F)(F)F)C(=O)C1CCN(C(=O)Nc2ccccc2)CC1 | 26.8 |  |
| Cc1ccc(N2C(=O)C(Cc3ccccc3)NC2=S)cc1 (stereo unspecified) | -9.36 |  |
| O=C(CN1CCN(c2ccccn2)CC1)N1CCc2ccccc21 | 2.96 |  |
| C#CCOCCOCCOCCNc1nc(N2CCN(C(=O)Cn3cc(CCO)nn3)CC2)nc(N2CCN(C(=O)Cn3cc(CCCN=C(N)N)nn3)CC2)n1 | -0.16 |  |
| COc1ccccc1C(=O)COC(=O)CNS(=O)(=O)c1ccc(NC(C)=O)cc1 | -3.88 |  |
| CC(C)[C@H](NC(=O)N1CCn2c1nc1ccccc12)C(=O)NCc1ccc2c(c1)OCO2 | -15.7 |  |

| Compound | activity change, negative = growth inhibition [%] | Potency |
| --- | --- | --- |
| COc1ccc(S(=O)(=O)NCC(c2ccc(N(C)C)cc2)N2CCc3ccccc32)cc1OC (stereo unspecified) | -27.6 |  |
| CCS(=O)(=O)Nc1cc(C(=O)N2C[C@@H](C)O[C@@H](C)C2)c2c(c1)nc(-c1ccccc1)n2C | -3.48 |  |
| CCOC(=O)CNc1nc2ccccc2n2c(C)nnc12 | 18.8 |  |
| CC(C(=O)NCCc1ccc(S(N)(=O)=O)cc1)N1C(=O)CC(C)(C)Sc2ccccc21 (stereo unspecified) | -15.5 |  |
| O=C(CSc1ccccc1)Nc1cc(Cl)ccc1Oc1ccccc1 | -19.9 |  |
| O=C1Nc2c(Br)cc(Br)cc2C1(O)N1CCOCC1 (stereo unspecified) |  | 3.66 µM (active) |
| Cc1ccc(NC(=O)COC(=O)C2C3CC4OC(=O)C2C4C3)cc1Cl (stereo unspecified) | -24 |  |
| CN1CCN(S(=O)(=O)c2cccc(C(=O)O)c2)CC1 | -4.32 |  |
| Cc1ccc(NC(=S)NC2CCCC2)cc1 | -53.3 |  |
| CCN(CC)c1ccc2cc(C(=O)O)c(=O)oc2c1 | -13.5 |  |
| NC(=O)C1CCN(C(=O)c2ccc(C(F)(F)F)cc2)CC1 | 10 |  |
| COC(=O)CC1=NN(c2nc(C)cc(C)n2)C(=O)C1 | 1.84 |  |
| COC(=O)c1cccc(N2C(=O)C3C4C=CC(CC4)C3C2=O)c1 (stereo unspecified) | -0.408 |  |
| O=C(NCc1ccco1)c1nn2cccnc2c1Cl | -1.24 |  |
| CC(C)CCNC(=O)CC1C(=O)N(Cc2ccccc2)C(C)c2nc3ccccc3n21 (stereo unspecified) | -18.9 |  |
| C[C@@H]1CN([C@@H](C)CO)S(=O)(=O)c2ccc(C#Cc3cccc(F)c3)cc2O[C@H]1CN(C)S(=O)(=O)c1cn(C)cn1 |  | 23.1 µM (active) |
| Cc1[nH]n(-c2cccc(Cl)c2)c(=O)c1-c1ccc(Cl)cc1 |  | 16.4 µM (active) |
| CN1CCN(c2ccc(NC(=O)c3cc(Cl)c4c(c3)OCCO4)cc2)CC1 |  | 29.1 µM (active) |
| COc1ccc(Cl)cc1NS(=O)(=O)c1cccc(C(=O)NC2CCC(O)CC2)c1 (stereo unspecified) | -6.37 |  |
| CCOC(=O)C1C(=O)OC2(CCCC2)C1C(=O)OCC (stereo unspecified) | 4.25 |  |
| CC(=O)c1ccc(NC(=O)C(C)NCc2ccc(Cl)cc2)cc1 (stereo unspecified) | -2.9 |  |
| Cc1cc(OC(C)C(=O)Nc2sc3c(c2C(N)=O)CCCC3)ccc1Cl (stereo unspecified) | -23.9 |  |
| Cc1nc2c(C(=O)NCc3ccc4c(c3)OCO4)c[nH]n2c(=O)c1Cc1ccccc1F |  | inactive |
| CCc1cccc(NC(=O)C2CCCN(S(=O)(=O)c3ccc4[nH]c(=O)ccc4c3)C2)c1 (stereo unspecified) | -3.92 |  |
| Cc1cc(NC(=O)CCC(=O)N(Cc2ccccc2)C(C(=O)NC2CCCC2)c2ccc(C)o2)no1 (stereo unspecified) | -28.1 |  |
